Experimental data reported in PubChem BioAssay (NCATS).
Records with an inconclusive call do not appear. Entries that show only a call come without a potency. The source made the active and inactive calls. The call rests on the fitted dose curve.

target: Nucleoprotein (Lymphocytic choriomeningitis virus (strain Armstrong)) (UniProt P09992); assay: qHTS for Inhibitors of the Functional Ribonucleoprotein Complex (vRNP) of Lymphocytic Choriomeningitis Arenaviruses (LCMV): LCMV Primary Screen - GLuc reporter signal (AID 1347086); conditions: LCMV minigenome vRNP cell assay, Gaussia luciferase reporter; series mostly up to 57.5 µM; further: nearly all actives have a fitted effect of over 70% in size
Sequence (P09992 whole entry, looked up): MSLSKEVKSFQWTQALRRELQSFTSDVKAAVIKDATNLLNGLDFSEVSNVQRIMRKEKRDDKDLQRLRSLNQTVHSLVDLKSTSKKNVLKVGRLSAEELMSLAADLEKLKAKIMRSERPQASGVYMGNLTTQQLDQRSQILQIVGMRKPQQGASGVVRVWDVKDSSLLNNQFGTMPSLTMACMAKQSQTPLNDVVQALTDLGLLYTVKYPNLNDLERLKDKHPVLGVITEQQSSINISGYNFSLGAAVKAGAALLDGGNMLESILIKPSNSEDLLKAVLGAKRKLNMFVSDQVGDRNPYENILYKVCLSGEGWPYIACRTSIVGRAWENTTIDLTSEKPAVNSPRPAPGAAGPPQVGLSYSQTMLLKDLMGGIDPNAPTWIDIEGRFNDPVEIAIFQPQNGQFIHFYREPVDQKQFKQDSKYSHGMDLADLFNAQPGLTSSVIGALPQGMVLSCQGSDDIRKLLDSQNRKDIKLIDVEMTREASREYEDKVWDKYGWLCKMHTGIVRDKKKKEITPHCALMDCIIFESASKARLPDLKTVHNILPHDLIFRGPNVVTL

| SMILES | Potency |
| --- | --- |
| CC[N+](CC)(CC)CC(=O)Nc1c(C)cccc1C | inactive |
| C/C(=C\c1ccc(C(=O)O)cc1)c1ccc2c(c1)C(C)(C)CCC2(C)C | inactive |
| CN1CCc2ccccc2Cc2[nH]c3ccccc3c2CC1 | inactive |
| COc1ccccc1N1CCN(CCN2C(=O)CC3(CCCC3)CC2=O)CC1 | inactive |
| N=C(N)c1ccc(N)cc1 | inactive |
| O=C(c1cc(O)c(O)c([N+](=O)[O-])c1)c1ccccc1F | inactive |
| NCCNS(=O)(=O)c1cccc2c(Cl)cccc12 | inactive |
| CC(=O)N[C@@H](Cc1c[nH]c2ccccc12)C(=O)OCc1cc(C(F)(F)F)cc(C(F)(F)F)c1 | inactive |
| CSC(=N)N | inactive |
| Cn1c(=O)c2[nH]c(-c3ccc(S(=O)(=O)O)cc3)nc2n(C)c1=O | inactive |
| O=C(O)[C@@H]1C[C@@H](C(=O)O)N1 | inactive |
| c1ccc(-c2ccccn2)nc1 | inactive |
| COc1ccc2c(c1)c(CC(=O)O)c(C)n2C(=O)c1ccccc1 | inactive |
| COc1cc2c(CCNC(C)=O)c[nH]c2cc1Cl | inactive |
| COc1cc2c(CCNC(C)=O)c[nH]c2cc1O | inactive |
| C[C@H](O)C(=O)C1=Nc2c(nc(N)[nH]c2=O)NC1 | inactive |
| NC(=O)C(=O)O | inactive |
| O=C(O)c1ccccc1Nc1cccc(OCc2ccc3ccccc3n2)c1 | inactive |
| O=c1ccc2c(OCCCCc3ccccc3)c3ccoc3cc2o1 | inactive |
| C[C@@H]1C(=O)NC2=Nc3cccc(Cl)c3CN21 | inactive |

| SMILES | Potency |
| --- | --- |
| O=C(O)C1=CCCNC1 | inactive |
| O=C(O)c1ccccc1Nc1ccccc1 | inactive |
| CNCCNS(=O)(=O)c1cccc2cnccc12 | inactive |
| CC(C)NC[C@H](O)c1ccc(O)c(O)c1 | inactive |
| NC(N)=NC(N)=Nc1cccc(Cl)c1 | inactive |
| CCCn1c(=O)c2[nH]c(C3CCCC3)nc2n(CCC)c1=O | inactive |
| O=C(O)c1cc(=O)c2ccccc2[nH]1 | inactive |
| COc1ccc(C(=O)NCc2cccnc2)cc1C(=O)NCc1cccnc1 | inactive |
| CC1(C)CCC2=C(O1)c1ccccc1C(=O)C2=O | inactive |
| COc1cc(/C=C(\C#N)C(=O)c2ccc(O)c(O)c2)cc(I)c1O | inactive |
| O=C(O)CC[C@@H](C(=O)O)N1C(=O)c2ccccc2C1=O | inactive |
| O=c1[nH]c(=O)c2nc3ccccc3nc2[nH]1 | inactive |
| CN(C)c1nc(N)c(C(=O)N=C(N)N)nc1Cl | inactive |
| COCc1nc2c([nH]1)c(=O)n(C)c(=O)n2CC(C)C | inactive |
| Oc1ccc(Cn2cc[nH]c2=S)cc1 | inactive |
| N=c1c[n+](N2CCOCC2)[n-]o1 | inactive |
| c1ccc2nc(C3=NCCN3)ccc2c1 | inactive |
| O=[N+]([O-])c1cccc2cn[nH]c12 | inactive |
| CCCCN1CCC(n2c(=O)[nH]c3ccccc32)CC1 | inactive |
| NC1(C(=O)O)CC1 | inactive |
